Consider 40 molecules from PubChem BioAssay (NCI).

This is part of a sample that, as a whole, favours compounds with a hit. Of some 83,000 tested, about 20% had one in any assay.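 Step 1: grow cells in 96-well plates. Step 2: add test compound at a single concentration. Step 3: incubate 48 h. Step 4: record percent growth.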 A number with no mark means an inactive call. Calls of active or inactive are those of the source. Rule for the calls: active = growth percent below 10; inactive = the rest.

The subject of this assay is MDA-MB-468 breast. The experiment in a line: NCI-60 one-dose screen, 48 h (100 = growth as untreated, 0 = no growth, -100 = all killed). The conditions noted are these: 10 µM unless noted.
Regarding `COc1ccc(-n2ncc3c4nc(OC)c(S(=O)(=O)c5ccccc5)cc4ccc32)cc1`, the growth was 51.9%.

Turning to `CCCCCCNC(=O)Oc1ccc(/C(=C(/C)Cc2ccc(OC)cc2)c2ccc(OCCN(C)C)cc2)cc1`, the growth is 62.9%.

Regarding `c1ccc(Cc2ccccc2)cc1`, the growth was 92.9%.

On to `COc1cccc(-c2nc3occn3c2-c2ccnc(NCCCNS(=O)(=O)c3cccc(F)c3)n2)c1`, for which the growth was 65.4%.

Turning to `CCCCCCCCCCCCNC(=S)N/N=C/c1ccccc1O`, the growth is 53.1%.

With `Fc1ccc(CNc2c3ccccc3nc3ccccc23)c(F)c1`, the growth is -4.03% (active).

For `O=C1Nc2ccc(Br)cc2C1=O`, the growth was 109%.

As to `O=[N+]([O-])c1ccc(S(=O)(=O)OCCCCOS(=O)(=O)c2ccc([N+](=O)[O-])cc2)cc1`, the growth is 92.2%.

On to `N/C(=N\OC(=O)c1ccccc1)C(Cc1ccccc1)C(=O)NOC(=O)c1ccccc1` (stereo not given), for which the growth is 66.1%.

Regarding `CN1C(=O)/C(=C/c2nc(-c3cccc(F)c3)n3ccccc23)c2ccccc21`, the growth is 101%.

Take `CC/C=C\CCC/C=C1/C(=O)C=C[C@@H]1C/C=C\CCCC(=O)OC`: the growth was 68.7%.

On to `O=C(CSc1nc2ccccc2c(=O)n1-c1ccccc1)N/N=C/c1ccc(Oc2ccc(Cl)cc2)cc1`, for which the growth is 71.6%.

Regarding `COC(=O)/C=C1/SC(N2N=C(c3cccs3)CC2c2ccc(F)cc2)=NC1=O` (stereo not given), the growth is 36.7%.

As for `CC(C)=CCc1cc2c(cc1O)C1=C(C(=O)C3=C(C1=O)S(=O)(=O)CCN3)C(C=C(C)C)O2` (stereo not given), the growth was -33.5% (active).

Turning to `ClCCOCCn1cnc2c(Cl)nc(Cl)nc21`, the growth was -35.7% (active).

Turning to `Nc1cc2c(cc1C(=O)c1cccc(F)c1)OCCO2`, the growth is 93.8%.

Turning to `O=C1/C(=C/c2ccc(Cl)cc2)COc2ccc(O)c(O)c21`, the growth was -15.3% (active).

With `Nc1nc(=O)n([C@H]2CC=C(CO)O2)cc1F`, the growth is 106%.

As to `CCOC(=O)C(CCC1=NC(C)(C)CC(C)O1)C(=O)OCC` (stereo not given), the growth was 70.5%.

For the molecule `Cc1[nH]c(C(=O)Nc2ccccc2OCc2cccc(C(=O)N3CCC[C@@H](N)C3)c2)c(Cl)c1Cl`, the growth is -74% (active).

In the case of `C[C@@H]1CN(c2cnc(C(=O)Nc3cc(F)cc4cccnc34)cn2)C[C@H](C)N1`, the growth was 3.8% (active).

Turning to `COc1cccc(N2CCN(c3ncnc4c3[nH]c3ccc(F)cc34)C[C@@H]2C)c1`, the growth is -12.5% (active).

On to `Oc1c(I)cc(I)cc1CNCCN(Cc1ccccn1)Cc1ccccn1`, for which the growth was -61.2% (active).

In the case of `COc1ccc(COc2ccc(/C=C3\C(=O)Nc4ccccc43)cc2OC)cc1`, the growth is 100%.

As to `CCc1nc(N)nc(N)c1C#CC(C)c1ccc(-c2ccncc2)cc1Cl` (stereo not given), the growth was 5.88% (active).

Regarding `CC(C)(C)c1ccc(S(=O)(=O)Oc2ccc(-c3sc4cc(OS(=O)(=O)c5ccc(C(C)(C)C)cc5)ccc4c3C(=O)c3ccc(OCCN4CCCCC4)cc3)cc2)cc1`, the growth was 90%.

For `CCn1c(SCC(=O)c2ccc(Br)cc2)nnc1-c1ccncc1`, the growth is 108%.

As to `CN1CCN(CCCOc2ccc3ncnc(Nc4ccc(Oc5cccc(F)c5)c(Cl)c4)c3c2)CC1`, the growth was -66% (active).

`CCOC(=O)C(Nc1ccccc1)C(=O)OCC`: the growth is 104%.

In the case of `C=C1C(=O)O[C@H]2[C@H]1CC/C(COC(=O)NCc1cc(OC)c(OC)c(OC)c1)=C\CC[C@@]1(C)O[C@@H]21`, the growth was 35.4%.

Consider `CN(C)c1ccc(-c2ccc(-c3ccc(C(=N)N)c(F)c3)s2)cc1`, for which the growth is -83.6% (active).

As for `COc1cc(NS(C)(=O)=O)ccc1Nc1c2ccc(Cl)cc2nc2c(OC)cccc12`, the growth was -34.1% (active).

Regarding `COc1cc(NC(=O)SC2=NCCS2)cc(OC)c1`, the growth was 93.3%.

For the molecule `O=C(O)c1cn(C2CC2)c2cc(N3CCN(C(=O)C[n+]4cccc5ccccc54)CC3)c(F)cc2c1=O`, the growth was 71.4%.

On to `Cn1c(NCCc2ccc(O)c(O)c2)nc2c1c(=O)n(Cc1ccc(Cl)c(Cl)c1)c(=O)n2C`, for which the growth was 49.4%.

With `CC[C@H](CC[C@@H](C)[C@H]1CC[C@H]2[C@@H]3/C(=C/c4cccnc4)C(=O)C4=CC(=O)CC[C@]4(C)[C@H]3CC[C@]12C)C(C)C`, the growth was 97%.

With `CCCCn1sc(=O)n(Cc2ccc(CNC(=O)OCc3ccc4c(Cl)cc(Cl)c(O)c4n3)cc2)c1=O`, the growth is 72.4%.

Regarding `C/C(=N\O)C(=O)NCCCCCC(=O)Nc1ccccc1`, the growth was 114%.

For `O=C(Nc1nc2c(s1)CCc1c-2c(Br)n(Cc2ccccc2)c1Br)c1ccccc1`, the growth was 72.8%.

Consider `COc1cc(-c2nc(-c3nc4ccc(Cl)cc4[nH]3)cc3c2[nH]c2ccccc23)cc(OC)c1OC`, for which the growth is 44.1%.
